Active and inactive are the calls of the source. The call rests on the fitted dose curve; in most records, active means well fitted curve in the direction sought with a large enough effect in the repeat runs; inconclusive means weak or mixed curves; inactive means flat fitted curve, though single readings scatter.
Test: qHTS assay to test for compound auto fluorescence at 460 nm (blue) in HepG2 cells (AID 720687)
Conditions: autofluorescence 405/460 nm, 1 h; series mostly up to 46 µM; fluorescence, % of fluorescent control: at the top concentration
Method in brief: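 Cells (2,000/well in MEM with 10% FBS) attached overnight at 37 C, then were exposed to compound or DMSO for 1 hr at 37 C, 5% CO2. Fluorescence read at Ex/Em 405/460 nm, expressed as triamterene-equivalent signal.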
For CCCCCC(O)/C=C/C=O (stereo not drawn), the “fluorescence, % of fluorescent control” value was -0.0947% (inactive). For O=C(Cn1c(=O)sc2ccc(Cl)cc21)N1CCN(CCO)CC1, the “fluorescence, % of fluorescent control” value was 0.11% (inactive). For COc1ccc2c(c1)OC(C)(C)C(c1ccccc1)C2c1ccc(OCCN2CCCC2)cc1 (stereo not drawn), the “fluorescence, % of fluorescent control” value was 0.124% (inactive). For CCCCCCOc1ccc(C(=N)N(CCCC)CCCC)c2ccccc12, the “fluorescence, % of fluorescent control” value was 0.0791% (inactive). For C[C@H](N)C(=O)N[C@@H](C)P(=O)(O)O, the “fluorescence, % of fluorescent control” value was -0.0085% (inactive). For OC[C@H]1OC([S-])[C@H](O)[C@@H](O)[C@@H]1O.[Au+] (stereo partly drawn), the “fluorescence, % of fluorescent control” value was 0.0194% (inactive). With CC[C@@H](C(=O)[C@@H](C)[C@@H](O)[C@H](C)[C@@H]1O[C@@H]([C@@H](CC)C(=O)O)CC[C@@H]1C)[C@H]1O[C@]2(C=C[C@@H](O)[C@]3(CC[C@@](C)([C@H]4CC[C@](O)(CC)[C@H](C)O4)O3)O2)[C@H](C)C[C@@H]1C the “fluorescence, % of fluorescent control” value was -0.0683% (inactive). In the case of C=C1CC[C@H](O)CC1=C/C=C1\CCC[C@]2(C)[C@@H]([C@H](C)CCCC(C)(C)O)CC[C@@H]12, the “fluorescence, % of fluorescent control” value is reported as 0.412% (inactive). For O=C(COc1ccc(Cl)cc1)OCCNC12CC3CC(CC(C3)C1)C2, the “fluorescence, % of fluorescent control” value was 0.114% (inactive). For CCOC(=O)Oc1c(OC)cc(C(=O)O[C@@H]2C[C@@H]3CN4CCc5c([nH]c6cc(OC)ccc56)[C@H]4C[C@@H]3[C@H](C(=O)OC)[C@H]2OC)cc1OC, the “fluorescence, % of fluorescent control” value was 3.95% [at 18.6 µM] (inactive). For Nc1nc2[nH]cc(CCc3ccc(C(=O)N[C@@H](CCC(=O)O)C(=O)O)cc3)c2c(=O)[nH]1, the “fluorescence, % of fluorescent control” value was -0.0301% (inactive). In the case of CC(CC(c1ccccc1)c1ccccc1)NC(C)(C)C (stereo not drawn), the “fluorescence, % of fluorescent control” value is reported as 0.0411% (inactive). In the case of NC[C@@H]1O[C@H](O[C@H]2[C@@H](O)[C@H](O[C@@H]3[C@@H](O)[C@H](N)C[C@H](N)[C@H]3O[C@H]3O[C@H](CN)[C@@H](O)[C@H](O)[C@H]3N)O[C@@H]2CO)[C@H](N)[C@@H](O)[C@@H]1O, the “fluorescence, % of fluorescent control” value is reported as 0.0799% (inactive).
On the % scale 0 is the no-effect control and ±100 the full control effect.
